# Records with an inconclusive call do not appear. Entries that show only a call come without a potency. Active and inactive are the calls of the source. Calls come from the whole dose curve; as a rule, active = well fitted cell-killing curve with a large enough effect in the repeat runs; inconclusive = weak or mixed curves, or effect the other way; inactive = flat fitted curve, though single readings scatter.
# Experiment: qHTS assay to identify small molecule that activate the aryl hydrocarbon receptor (AhR) signaling pathway - cell viability counter screen (AID 743086); note: nearly all actives have a fitted effect of over 45% in size;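 for viability change, negative = cytotoxic: HepG2 liver cells carrying the AhR DRE luciferase reporter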
# Settings: HepG2-AhR-luc viability, CellTiter-Fluor, 24 h; series mostly up to 70.3 µM; viability change, negative = cytotoxic: at the top concentration
# Excerpt: U.S. Tox21 Program National Center for Advancing Translational Sciences [NCATS] NIH Chemical Genomics Center [NCGC] U.S. Environmental Protection Agency [EPA] National Institutes of Environmental Health Sciences [NIEHS] National Toxicology Program [NTP] U.S. Food and Drug Administration [FDA] Tox21 Assay overview: The Aryl hydrocarbon Receptor (AhR), a member of the family of basic helix-loop-helix transcription factors, is crucial to adaptive responses to environmental changes. AhR mediates cellular responses to environmental pollutants such as aromatic hydrocarbons through induction of phase I and II enzymes but also interacts with other nuclear receptor signaling pathways A cell based HepG2-AhR-luc assay (HG2L7.5c1 cell line, developed by Dr. Michael S. Denison, University of California at Davis) was used to assess the activation of AhR. HepG2 (human hepatocellular carcinoma) cells were stably transfected with an Ah receptor-responsive firefly luciferase reporter gene plasmid containing 20 dioxin responsive elements and luciferase reporter gene. Increased luciferase activity can be used to identify the compounds that induce AhR activation. The cytotoxicity of the compounds screened against the HepG2-AhR-luc cell line was tested in parallel by measuring the cell viability using CellTiter-Fluor assay in the same wells.
# Tox21 Assay Protocol Summary: 4000 cells in 5 uL/well were dispensed into white wall/solid bottom 1536-well plates using a Multidrop Combi (Thermo Fisher Scientific Inc., Waltham, MA) dispenser. After the assay plates were incubated at 37C for 5 h, 23 nL of compound or DMSO vehicle was transferred to the assay plates by a pintool station (Kalypsys, San Diego, CA). The plates were incubated at 37C for 24 hr. For cell viability measurement, 1 ul/well of CellTiter-Fluor reagent (Promega, Madison, WI) was added into the assay plates using a Flying Reagent Dispenser (FRD) (Aurora Discovery, CA),and then the assay plates were incubated at 37C for 30 min. The fluorescence intensity in the plates was measured using a ViewLux plate reader (PerkinElmer, Shelton, CT), followed by the addition of 4 uL of ONE-Glo Luciferase Assay reagent (Promega) using an FRD (Aurora Discovery). After the assay plates were incubated at room temperature for 30 min, luminescence intensity was measured using a ViewLux plate reader (Perkin Elmer).
# Potency is the fitted concentration of half-maximal effect.
SMILES,Potency,"viability change, negative = cytotoxic"
C[C@]12CC[C@@H]3c4ccc(O)cc4CC[C@H]3[C@@H]1CC[C@@H]2O,inactive,–
CCO[Si](CCCNC(N)=O)(OCC)OCC,inactive,–
CC(C)(C)c1cccc(C(C)(C)C)c1O,inactive,–
C=C[C@H]1CN2CC[C@H]1C[C@@H]2[C@@H](O)c1ccnc2ccc(OC)cc12,–,0.169% (inactive)
C1COCCN1,inactive,–
CC(=O)Nc1ccc2c(c1)Cc1cc(NC(C)=O)ccc1-2,inactive,–
C=C[C@@]1(C)CC(=O)[C@]2(O)[C@@]3(C)[C@@H](O)CCC(C)(C)[C@@H]3[C@H](O)[C@H](OC(C)=O)[C@@]2(C)O1,inactive,–
O=C(CCCN1CCC(O)(c2ccc(Cl)cc2)CC1)c1ccc(F)cc1,inactive,–
C=CN1CCCC1=O,inactive,–
CCCCCC=O,inactive,–
CCCCCCOCCOCCO,–,-0.399% (inactive)
OCCNCCO,inactive,–
Cc1ccc(N)c([N+](=O)[O-])c1,inactive,–
Nc1ccc2c(c1)C(=O)c1ccccc1C2=O,60 µM (active),–
NCCOCCO,inactive,–
[Na+],inactive,–
Oc1ccc(C(c2ccc(O)cc2)C(Cl)(Cl)Cl)cc1,–,-12% (inactive)
CCCN1C=CN(C)C1,inactive,–
CCCCCCCC/C=C\CCCCCCCC(=O)O,inactive,–
CC(C)(Oc1ccc(Cl)cc1)C(=O)O,inactive,–

SMILES,Potency,"viability change, negative = cytotoxic"
C1CN(SSN2CCOCC2)CCO1,inactive,–
Oc1c(Cl)ccc(Cl)c1Cl,inactive,–
NCCS(=O)(=O)O,–,11.5% (inactive)
CCCCCC1C(=O)CCC1CC(=O)OC (stereo not given),inactive,–
c1ccc2c(c1)ccc1ncccc12,inactive,–
CCC/C=C/C=O,inactive,–
CC(=O)O[C@]1(C(C)=O)CC[C@H]2[C@@H]3C=C(C)C4=CC(=O)CC[C@]4(C)[C@H]3CC[C@@]21C,inactive,–
ClC/C=C/CCl,inactive,–
IC(I)I,inactive,–
CCc1cccc2c3c([nH]c12)C(CC)(CC(=O)O)OCC3 (stereo not given),inactive,–
C=CCOC(=O)C(=C)C,inactive,–
O=C(O)CCCCCCCCCCCC(=O)O,inactive,–
CC[C@]12CCCN3CCc4c(n(c5ccccc45)[C@@](O)(C(=O)OC)C1)[C@@H]32,inactive,–
CC(C)[N+](C)(CCOC(=O)C1c2ccccc2Oc2ccccc21)C(C)C,inactive,–
CC(=O)[C@@]1(O)CC[C@H]2[C@@H]3C[C@H](C)C4=CC(=O)C=C[C@]4(C)[C@@]3(F)[C@@H](O)C[C@@]21C,inactive,–
Nc1cc(Cl)c(N)c(Cl)c1,inactive,–
Cc1ccc(/C(=C\CN2CCCC2)c2ccccn2)cc1,inactive,–
Cc1cccc(Nc2ccccc2C(=O)O)c1C,inactive,–
CCC(Cc1c(I)cc(I)c(N)c1I)C(=O)O (stereo not given),inactive,–
CN(C)/N=N/c1nc[nH]c1C(N)=O,–,-8.06% [at 95 µM] (inactive)

# — PubChem BioAssay (Tox21)
